In test [1] the target is human Peroxisome Proliferator-activated Receptor delta (PPARd), PPARD (gene 5467) (UniProt Q03181). The test is described as follows: ATG_PPARd_TRANS: Attagene TRANS-FACTORIAL HepG2 Assay for human Peroxisome Proliferator-activated Receptor delta (PPARd) (AID 2283002). An outline of the steps:
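Multiplexed trans-activation format: HepG2 liver cells expressing exogenous NR-Gal4 chimeras and GAL4-UAS reporters were exposed for 24 h. Reporter mRNA was detected by RT-PCR with capillary electrophoresis fluorescence; activity fitted as gain of signal relative to DMSO.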

Test [2] deals with human RAR-related Orphan Receptor beta (RORb), RORB (gene 6096) (UniProt Q92753). Briefly: ATG_RORb_TRANS: Attagene TRANS-FACTORIAL HepG2 Assay for human RAR-related Orphan Receptor beta (RORb) (AID 2283010). An outline of the steps:
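Multiplexed transcription-factor reporter assay: HepG2 cells transiently carrying NR-Gal4/GAL4-UAS constructs, 24 h treatment, mRNA quantified by RT-PCR plus capillary electrophoresis fluorescence; activity scored as induction over DMSO.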

Test [3] has as its target human RAR-related Orphan Receptor gamma (RORg), RORC (gene 6097) (UniProt P51449). Briefly: ATG_RORg_TRANS: Attagene TRANS-FACTORIAL HepG2 Assay for human RAR-related Orphan Receptor gamma (RORg) (AID 2283011).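 As to AC50: potency for induction of reporter transcripts above DMSO so activators.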 The essentials:
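First, HepG2 liver cells were transfected with GAL4-UAS-driven reporter constructs and the RORg-Gal4 fusion. Next, they were treated with chemical for 24 h. Finally, reporter mRNA was quantified by RT-PCR and capillary electrophoresis, with upward activity fitted against DMSO.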

Test [4] deals with Retinoic acid receptor RXR-alpha (Homo sapiens) (UniProt P19793). The test is described as follows: ATG_RXRa_TRANS: Attagene TRANS-FACTORIAL HepG2 Assay for human Retinoid X Receptor alpha (RXRa) (AID 2283012). The essentials: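 Chimeric NR-GAL4 trans-activation in HepG2, 24 h treatment; reporter transcripts quantified by fluorescence on capillary electrophoresis, analysed for upward change from DMSO.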

Test [5] addresses Nuclear receptor subfamily 1 group I member 2 (Homo sapiens) (UniProt O75469). Briefly: ATG_PXR_TRANS: Attagene TRANS-FACTORIAL HepG2 Assay for human Pregnane X Receptor (PXR) (AID 2283008). An outline of the steps:
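Transient HepG2 transfectants carrying multiplexed reporter transcription units; PXR activity read through a Gal4 chimera. 24 h exposure. RT-PCR/CE fluorescence; upward curve fit referenced to DMSO.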

For test [6], the target named is human Retinoic Acid Receptor gamma (RARg), RARG (gene 5916) (UniProt P13631). Briefly: ATG_RARg_TRANS: Attagene TRANS-FACTORIAL HepG2 Assay for human Retinoic Acid Receptor gamma (RARg) (AID 2283009). An outline of the steps:
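Gain-of-signal relative to DMSO is reported from fluorescent capillary electrophoresis of RT-PCR reporter products. These came from HepG2 cells expressing transfected RARg-GAL4 chimeras with UAS reporters, harvested 24 h after dosing.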

Read-out in test [7]: Intercellular Adhesion Molecule 1 (ICAM1), ICAM1 (gene 3383)
The test is described as follows: BSK_3C_ICAM1: BioMAP Diversity Plus: 3C Assay for Intercellular Adhesion Molecule 1 (ICAM1) Biomarker Activity (AID 2283003; active = hit-call score of the fitted dose curve at least 0.9, where 1 is the maximum; inactive = score below 0.9). As to conditions: primary human endothelial cells (HUVEC); actives raise or lower the signal. The essentials: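 Using DMSO as baseline, bidirectional curve fitting was applied to ICAM-1 ELISA signals from HUVEC in the 3C system, measured 24 h after compound addition.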

Test [8] addresses human Retinoic Acid Receptor beta (RARb), RARB (gene 5915) (UniProt P10826). The test is described as follows: ATG_RARb_TRANS: Attagene TRANS-FACTORIAL HepG2 Assay for human Retinoic Acid Receptor beta (AID 2283004). The essentials: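 Transient transfection of HepG2 with multiple reporter units → chemical dosing, 24 h → total RNA isolation → RT with oligo(dT) → reporter-specific PCR, 6-FAM primer extension, HpaI digest → capillary electrophoresis. Positive direction vs DMSO control.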

Test [9] has as its target Retinoic acid receptor alpha (Homo sapiens) (UniProt P10276). The test is described as follows: ATG_RARa_TRANS: Attagene TRANS-FACTORIAL HepG2 Assay for human Retinoic Acid Receptor alpha (RARa) (AID 2283005).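 As to AC50: potency for increased reporter signal meaning RARa activation over DMSO.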 An outline of the steps:
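HepG2 cells transiently transfected with multiple reporter units expressing chimeric RARα-GAL4 fusion, with GAL4-UAS-driven reporters. After 24 h compound exposure, reporter mRNA induction quantified by RT-PCR and capillary electrophoresis with fluorescent labeling; gain-of-signal fitted relative to DMSO control.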

Test [10] concerns the target Peroxisome proliferator-activated receptor gamma (Homo sapiens) (UniProt P37231). The test is described as follows: ATG_PPARg_TRANS: Attagene TRANS-FACTORIAL HepG2 Assay for human Peroxisome Proliferator-activated Receptor-gamma (PPARg) (AID 2283007). An outline of the steps: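 Transient transfection of HepG2 with GAL4-UAS-driven reporter units; chemical dosing 24 h; total RNA → oligo(dT) RT → PCR with reporter primers → 6-FAM primer extension → HpaI digest 2 h 37 C → capillary electrophoresis. Positive direction vs DMSO.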

The values that follow come from PubChem BioAssay (EPA / NIEHS).

Each structure is given as a SMILES string. Values joined by “and” are separate entries in the source; they are usually repeats but may differ in a detail not shown here. Equal entries are not always repeated. Results filed as inconclusive are left out. Active and inactive are the calls of the source. The calls were made as follows, unless noted: active = hit-call score of the fitted dose curve at least 0.9, where 1 is the maximum; inconclusive = response in the unintended direction; inactive = score below 0.9.

What is called AC50 is the concentration at which the activity in the assay is half-maximal.

human Retinoic Acid Receptor beta (RARb), RARB (gene 5915), sequence (P10826 whole entry, looked up): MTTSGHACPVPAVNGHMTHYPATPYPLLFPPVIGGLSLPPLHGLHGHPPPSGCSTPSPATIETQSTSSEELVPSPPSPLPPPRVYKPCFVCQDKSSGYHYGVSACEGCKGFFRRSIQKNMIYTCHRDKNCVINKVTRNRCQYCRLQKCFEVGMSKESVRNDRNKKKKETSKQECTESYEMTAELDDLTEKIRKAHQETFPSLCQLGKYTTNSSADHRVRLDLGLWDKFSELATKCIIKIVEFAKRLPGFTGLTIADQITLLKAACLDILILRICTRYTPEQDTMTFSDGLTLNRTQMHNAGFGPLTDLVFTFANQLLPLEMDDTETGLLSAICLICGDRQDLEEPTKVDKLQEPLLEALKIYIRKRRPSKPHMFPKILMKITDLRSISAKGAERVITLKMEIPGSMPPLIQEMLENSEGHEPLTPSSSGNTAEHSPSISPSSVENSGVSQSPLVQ
human Retinoic Acid Receptor gamma (RARg), RARG (gene 5916), sequence (P13631 whole entry, looked up, the tested form may be a part): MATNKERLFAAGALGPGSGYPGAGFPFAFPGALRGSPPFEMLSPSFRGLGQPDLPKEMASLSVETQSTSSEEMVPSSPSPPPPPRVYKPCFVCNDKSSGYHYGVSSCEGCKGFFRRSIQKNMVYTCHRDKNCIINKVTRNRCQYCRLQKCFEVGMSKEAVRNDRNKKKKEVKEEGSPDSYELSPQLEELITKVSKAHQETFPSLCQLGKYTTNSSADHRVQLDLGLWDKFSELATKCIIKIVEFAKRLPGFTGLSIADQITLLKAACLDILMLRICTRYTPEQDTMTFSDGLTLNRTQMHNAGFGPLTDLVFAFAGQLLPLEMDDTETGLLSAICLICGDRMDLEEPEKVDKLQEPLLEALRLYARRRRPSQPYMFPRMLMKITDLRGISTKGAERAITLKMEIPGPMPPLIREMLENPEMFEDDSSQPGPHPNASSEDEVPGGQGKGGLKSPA
Retinoic acid receptor alpha (Homo sapiens), sequence (P10276 whole entry, looked up, the tested form may be a part): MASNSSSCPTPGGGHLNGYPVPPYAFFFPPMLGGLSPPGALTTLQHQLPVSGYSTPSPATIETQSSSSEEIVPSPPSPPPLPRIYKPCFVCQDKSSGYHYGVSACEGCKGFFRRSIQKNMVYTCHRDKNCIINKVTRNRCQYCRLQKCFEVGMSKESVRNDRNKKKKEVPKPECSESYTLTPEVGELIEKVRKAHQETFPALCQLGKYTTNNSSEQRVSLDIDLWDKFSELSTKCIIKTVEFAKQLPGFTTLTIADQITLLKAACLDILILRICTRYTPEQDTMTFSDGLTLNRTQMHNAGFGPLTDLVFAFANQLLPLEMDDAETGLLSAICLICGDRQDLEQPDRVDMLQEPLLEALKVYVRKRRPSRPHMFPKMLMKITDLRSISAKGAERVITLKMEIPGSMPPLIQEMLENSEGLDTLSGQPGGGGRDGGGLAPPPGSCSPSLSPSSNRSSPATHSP
Peroxisome proliferator-activated receptor gamma (Homo sapiens), sequence (P37231 whole entry, looked up, the tested form may be a part): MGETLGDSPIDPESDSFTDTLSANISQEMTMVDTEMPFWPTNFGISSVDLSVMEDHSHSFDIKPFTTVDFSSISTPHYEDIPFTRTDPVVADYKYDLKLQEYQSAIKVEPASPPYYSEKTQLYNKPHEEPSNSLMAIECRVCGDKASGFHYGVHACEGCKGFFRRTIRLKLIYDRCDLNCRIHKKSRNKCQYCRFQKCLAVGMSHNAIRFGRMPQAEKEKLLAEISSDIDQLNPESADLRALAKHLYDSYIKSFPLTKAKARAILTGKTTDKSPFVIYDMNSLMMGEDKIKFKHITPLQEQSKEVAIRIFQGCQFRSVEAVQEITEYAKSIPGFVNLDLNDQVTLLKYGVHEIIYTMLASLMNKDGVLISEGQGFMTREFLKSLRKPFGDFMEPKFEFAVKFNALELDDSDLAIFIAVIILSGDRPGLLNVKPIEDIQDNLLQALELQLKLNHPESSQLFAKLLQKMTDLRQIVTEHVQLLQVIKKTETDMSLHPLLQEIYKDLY
human Peroxisome Proliferator-activated Receptor delta (PPARd), PPARD (gene 5467), sequence (Q03181 whole entry, looked up, the tested form may be a part): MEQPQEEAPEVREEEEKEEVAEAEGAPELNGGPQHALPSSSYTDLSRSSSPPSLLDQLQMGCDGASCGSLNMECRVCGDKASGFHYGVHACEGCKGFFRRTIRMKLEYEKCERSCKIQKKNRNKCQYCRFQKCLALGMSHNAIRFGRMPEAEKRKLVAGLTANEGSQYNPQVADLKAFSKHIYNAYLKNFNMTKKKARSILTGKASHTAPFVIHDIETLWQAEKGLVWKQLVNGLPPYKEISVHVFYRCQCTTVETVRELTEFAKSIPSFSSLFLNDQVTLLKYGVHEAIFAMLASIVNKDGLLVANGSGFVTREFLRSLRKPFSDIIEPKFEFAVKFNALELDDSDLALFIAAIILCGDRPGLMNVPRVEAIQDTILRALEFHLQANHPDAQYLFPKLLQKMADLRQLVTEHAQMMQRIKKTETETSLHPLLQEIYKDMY
human RAR-related Orphan Receptor beta (RORb), RORB (gene 6096), sequence (Q92753 whole entry, looked up, the tested form may be a part): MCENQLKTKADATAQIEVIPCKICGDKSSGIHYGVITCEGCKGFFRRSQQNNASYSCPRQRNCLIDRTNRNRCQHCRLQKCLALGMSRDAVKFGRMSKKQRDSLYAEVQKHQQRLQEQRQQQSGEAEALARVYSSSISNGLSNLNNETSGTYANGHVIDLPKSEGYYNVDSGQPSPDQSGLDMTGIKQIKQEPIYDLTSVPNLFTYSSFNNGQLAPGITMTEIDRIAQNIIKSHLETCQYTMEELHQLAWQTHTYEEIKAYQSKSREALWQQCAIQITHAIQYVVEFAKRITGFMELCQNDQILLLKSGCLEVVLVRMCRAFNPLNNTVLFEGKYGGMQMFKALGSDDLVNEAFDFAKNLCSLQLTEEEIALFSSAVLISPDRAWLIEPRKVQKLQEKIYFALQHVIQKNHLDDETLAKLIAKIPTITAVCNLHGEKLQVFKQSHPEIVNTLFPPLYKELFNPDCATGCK
Nuclear receptor subfamily 1 group I member 2 (Homo sapiens), sequence (O75469 whole entry, looked up, the tested form may be a part): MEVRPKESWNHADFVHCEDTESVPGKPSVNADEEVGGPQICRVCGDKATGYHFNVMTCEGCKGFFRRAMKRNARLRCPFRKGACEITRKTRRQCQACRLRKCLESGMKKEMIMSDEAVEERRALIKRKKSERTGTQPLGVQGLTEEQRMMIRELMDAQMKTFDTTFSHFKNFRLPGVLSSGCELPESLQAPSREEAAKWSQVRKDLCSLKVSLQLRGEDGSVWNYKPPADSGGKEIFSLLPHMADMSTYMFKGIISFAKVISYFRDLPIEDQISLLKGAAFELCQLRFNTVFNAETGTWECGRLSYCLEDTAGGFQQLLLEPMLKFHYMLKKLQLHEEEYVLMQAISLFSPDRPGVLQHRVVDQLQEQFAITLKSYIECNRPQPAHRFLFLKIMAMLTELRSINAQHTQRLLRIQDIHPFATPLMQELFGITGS
human RAR-related Orphan Receptor gamma (RORg), RORC (gene 6097), sequence (P51449 whole entry, looked up, the tested form may be a part): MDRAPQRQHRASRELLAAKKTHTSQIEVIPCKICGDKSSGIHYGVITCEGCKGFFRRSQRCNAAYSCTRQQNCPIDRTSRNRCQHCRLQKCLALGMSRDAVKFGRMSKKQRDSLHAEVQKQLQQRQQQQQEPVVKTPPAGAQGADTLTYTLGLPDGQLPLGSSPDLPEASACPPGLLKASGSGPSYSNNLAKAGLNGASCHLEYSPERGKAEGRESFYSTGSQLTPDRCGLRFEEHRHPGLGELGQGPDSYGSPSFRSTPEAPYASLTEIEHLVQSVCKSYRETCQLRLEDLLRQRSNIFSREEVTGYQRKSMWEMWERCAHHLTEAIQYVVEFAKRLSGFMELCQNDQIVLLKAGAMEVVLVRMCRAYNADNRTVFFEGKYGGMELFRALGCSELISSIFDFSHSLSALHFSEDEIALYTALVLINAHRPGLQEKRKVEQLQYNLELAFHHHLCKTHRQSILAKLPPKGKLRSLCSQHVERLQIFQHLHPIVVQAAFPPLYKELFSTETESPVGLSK
Retinoic acid receptor RXR-alpha (Homo sapiens), sequence (P19793 whole entry, looked up, the tested form may be a part): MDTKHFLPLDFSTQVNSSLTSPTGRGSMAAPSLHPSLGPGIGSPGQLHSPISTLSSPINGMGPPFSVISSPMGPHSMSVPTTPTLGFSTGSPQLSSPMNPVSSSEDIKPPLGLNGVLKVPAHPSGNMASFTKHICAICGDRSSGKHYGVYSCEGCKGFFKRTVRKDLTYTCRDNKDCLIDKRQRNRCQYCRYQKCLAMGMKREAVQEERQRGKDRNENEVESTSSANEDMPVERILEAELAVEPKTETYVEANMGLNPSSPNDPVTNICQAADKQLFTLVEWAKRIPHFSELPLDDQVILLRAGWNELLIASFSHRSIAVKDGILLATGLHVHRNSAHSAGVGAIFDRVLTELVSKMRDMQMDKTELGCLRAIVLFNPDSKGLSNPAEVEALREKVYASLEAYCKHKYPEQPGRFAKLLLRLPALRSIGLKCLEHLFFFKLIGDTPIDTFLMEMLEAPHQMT

`OCCNCc1ccccc1`: the call in [1], in test [2], in [3] and in [4] was inactive.

As for `O=c1[nH]nc(-c2ccc([N+](=O)[O-])o2)o1`, the result in test [1], in [5], in test [2] and in test [4] was inactive.

Take `ON(Cc1ccccc1)Cc1ccccc1`: the molecule was called inactive in [1], in [6] and in test [4]. For the same molecule, the concentration at half-maximal activity (AC50) in test [5] was 17.2 µM (active).

Regarding `O=S(=O)(O)c1ccc2cc(O)c(S(=O)(=O)O)cc2c1`, the molecule was called inactive in test [1], in test [5] and in test [4].

In the case of `[Cl][Nd]([Cl])[Cl]`, the outcome in test [1], in test [5] and in [3] was inactive.

For the molecule `NCCCN1CCN(CCCN)CC1`, the molecule was called inactive in test [1], in test [5], in test [6] and in test [2].

Turning to `N[C@H]1C(O)O[C@H](CO)[C@H](O)[C@@H]1O` (some centres not stated), the molecule was called inactive in test [1] and in test [4].

Take `c1ccc2c(c1)ccc1ncccc12`: the outcome in [7], in [8], in test [5], in [2] and in test [4] was inactive. Moreover, the figures for the AC50 in [9] and in test [10] were 13.4 µM (active) and 67.1 µM (active), respectively.

For the molecule `COCCCOCCCOC`, the molecule was classed as inactive in test [1], in test [5] and in test [3].

For `NC(=O)OCC(COC(N)=O)c1ccccc1`, the result in test [1], in [5], in test [2] and in [3] was inactive.

With `O=c1c2ccccc2oc2ccccc12`, the outcome in test [7], in test [8], in test [6] and in [4] was inactive. In test [5], the AC50 is 27.3 µM (active).

For `CCCCCCCCc1ccc(Nc2ccc(CCCCCCCC)cc2)cc1`, the result in [7], in [8], in test [9], in [10], in test [6] and in test [4] was inactive. Also, the AC50 in [5] is 1.68 µM (active).

For the molecule `COc1ccc2nc(N)sc2c1`, the outcome in test [7], in [10], in test [5], in test [6], in test [2] and in test [3] was inactive. For the same molecule, the molecule was called inactive in test [4].

For `c1ccc(-c2ccccn2)nc1`, the result in test [7], in test [9], in test [10], in [5], in test [6] and in test [4] was inactive.

As for `CN(C)c1ccc(N=Nc2ccccc2C(=O)O)cc1`, the result in [1] and in [4] was inactive. In addition, the half-maximal activity concentration (AC50) in test [10] was 27.5 µM (active).

On to `CCCCCCOC(=O)C(C)CC` (configuration not stated), for which the outcome in test [1], in test [5], in [2] and in test [4] was inactive.

In the case of `C=CC(=O)OCC(Br)CBr` (configuration not stated), the AC50 in [7] was 30.1 µM (active); in [10], 51.6 µM (active); in [5], 100 µM (active); in [3] it was 176 µM (active). Besides, the outcome in test [2] and in [4] was inactive.

`CCC(C)C=O` (configuration not stated): the call in test [1], in test [5], in [2], in [3] and in test [4] was inactive.

Take `O=CC1CC1`: the call in test [1], in test [6] and in [3] was inactive.

In the case of `C[C@]12C=CC(=O)C=C1CC[C@@H]1[C@@H]2[C@@H](O)C[C@@]2(C)[C@H]1CC[C@]2(O)C(=O)CO`, the molecule was called inactive in test [1], in test [2], in [3] and in [4]. The concentration at half-maximal activity (AC50) in [5] was 25.9 µM (active).

Regarding `CC1(C)S[C@@H]2[C@H](NC(=O)COc3ccccc3)C(=O)N2[C@H]1C(=O)O`, the result in [1] and in [2] was inactive.

`CC(C)(C)c1ccc(-c2ccc(C(C)(C)C)cc2)cc1`: the outcome in test [1], in test [5], in test [2] and in test [4] was inactive.

As for `O=Nc1ccc(O)cc1`, the outcome in [7], in [8], in test [3] and in test [4] was inactive.

In the case of `O=[N+]([O-])c1ccc(CO)cc1`, the result in test [1], in test [5], in test [2] and in [4] was inactive.

Take `CC1OC1C1CCC2(C)OC2C1` (configuration not stated): the result in [7], in test [9], in test [2] and in [4] was inactive. Moreover, the AC50 in test [5] is 23.4 µM (active).

In the case of `CCCCCCCOC(=O)CCC`, the molecule was called inactive in test [1] and in test [2].

In the case of `O=C1CCC(=O)N1Cl`, the outcome in [1], in [5] and in test [4] was inactive.

In the case of `C=CC=CC=CCCCCC`, the outcome in test [7] and in test [2] was inactive. The AC50 in test [10] is 6.66 µM (active); in [5] it was 6.77 µM (active).

Consider `CC(=O)c1ccc[nH]1`, for which the call in test [1], in test [10], in test [3] and in test [4] was inactive.

Consider `CC(=O)CC(N)=O`, for which the molecule was classed as inactive in test [1], in [5] and in test [4].

As to `CCCOCCOCCOCCO`, the outcome in test [1], in test [5] and in [3] was inactive.

As for `CCCCNc1ccc(NCCCC)c2c1C(=O)c1ccccc1C2=O`, the outcome in [7], in [10], in [5] and in test [3] was inactive.

In the case of `CCCCCCCC(C)=O`, the molecule was called inactive in [1], in test [5] and in [3].

`C=CCOc1c(Br)cc(Br)cc1Br`: the half-maximal activity concentration (AC50) in test [7] was 28.7 µM (active); in test [5], 27.4 µM (active); in [4], 56.2 µM (active). The outcome in test [8], in test [9], in [10], in test [6], in test [2] and in test [3] was inactive.

With `CCOC(=O)c1ccccc1C(=C1C=C(Br)C(=O)C(Br)=C1)c1cc(Br)c(O)c(Br)c1`, the AC50 was 21.1 µM (active) and 21.2 µM (active) in test [7]; 3.1 µM (active) in test [10]. Besides, the outcome in test [5] was inactive.

Turning to `Cc1ccc(OC(=O)CC(C)C)cc1`, the result in test [1], in [3] and in test [4] was inactive.

As to `O=C1CCCCCCCCCCC(=O)OCCO1`, the molecule was classed as inactive in test [8], in test [9], in [10], in test [5], in test [6] and in test [2]. Also, the molecule was called inactive in test [4].

Regarding `O=C(Nc1ccccc1SSc1ccccc1NC(=O)c1ccccc1)c1ccccc1`, the outcome in test [7] and in [4] was inactive. Further, the AC50 in test [10] is 17.7 µM (active); in test [5] it was 8.27 µM (active).

On to `C=C(C)CCO`, for which the molecule was called inactive in [8], in test [9], in test [5], in test [6], in test [2] and in test [3]. Besides, in test [4], the molecule was called inactive.

For `CC1=NC(C)OC1C` (configuration not stated), the call in test [8], in [9], in [10] and in [4] was inactive. In addition, the AC50 in test [5] was 19.8 µM (active).
